Test in all cases: NCI-60 one-dose screen, 48 h (100 = growth as untreated, 0 = no growth, -100 = all killed)
Conditions in all cases: 10 µM unless noted

Test [1] deals with HCT-15 colon.
The test system of test [2] is HT29 colon.
The test system of test [3] is SNB-75 CNS.
The test system of test [4] is SNB-19 CNS.
For test [5], the system named is U251 CNS.
Test [6] concerns PC-3 prostate.
Test [7] has as its system SK-MEL-5 melanoma.
The subject of test [8] is UACC-62 melanoma.
Test [9] has as its system LOX IMVI melanoma.
For test [10], the system named is SK-MEL-28 melanoma.
Test [11] concerns SK-MEL-2 melanoma.
Test [12] concerns EKVX NSCLC.
The subject of test [13] is SN12C renal.
Test [14] concerns UO-31 renal.
Test [15] deals with TK-10 renal.
The test system of test [16] is ACHN renal.
The test system of test [17] is CAKI-1 renal.
In test [18] the test system is A498 renal.
Test [19] relates to CCRF-CEM leukemia.
The subject of test [20] is MOLT-4 leukemia.

Where “and” joins values, the source holds several entries; their conditions need not be identical. Equal entries are not always repeated. Compounds without any hit were thinned out: in the full panel of roughly 83,000, 20% have a hit.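 Testing used 96-well plates and a 48-hour single-concentration exposure. Example: -40 means 40% of the starting cells died.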 Calls of active or inactive are those of the source. How the source made its calls: active means growth percent below 10; inactive means the rest.

For the molecule `CC1(C)OC(=O)C(=Cc2ccc(C#N)cc2)C(=O)O1`, the growth is 109% (inactive) and 104% (inactive) in [1]; 97.7% (inactive) and 100% (inactive) in test [2]; 97% (inactive) and 96.4% (inactive) in test [3]; 98.9% (inactive) and 101% (inactive) in [4]; 89.7% (inactive) in test [5]; 84.3% (inactive) and 99.2% (inactive) in test [6]. The growth in test [7] is 95.6% (inactive); in test [8], 101% (inactive) and 117% (inactive); in test [9], 103% (inactive); in [10], 114% (inactive) and 101% (inactive); in test [11], 93.7% (inactive); in test [12] it was 102% (inactive). Further, the growth in test [13] is 104% (inactive) and 112% (inactive); in test [14] it was 94.3% (inactive) and 87.1% (inactive); in test [15] it was 98.3% (inactive) and 101% (inactive); in test [16] it was 108% (inactive) and 98.1% (inactive); in test [17], 102% (inactive) and 99.3% (inactive); in test [18], 104% (inactive) and 94.8% (inactive). Further, the growth in test [19] was 102% (inactive) and 97.1% (inactive); in test [20], 103% (inactive) and 80.1% (inactive).
Take `C/C(CC(C)C)=N/NC(N)=S`: the growth in test [1] is 79.4% (inactive); in [2] it was 56.1% (inactive); in test [3], 99.3% (inactive); in test [4], 107% (inactive); in test [5], 79.3% (inactive); in test [6], 93.4% (inactive). Further, the growth was 99.5% (inactive) in test [7]; 105% (inactive) in test [8]; 95.4% (inactive) in [9]; 106% (inactive) in test [10]; 107% (inactive) in test [11]; 59.6% (inactive) in [12]. In addition, the growth in [13] was 87.2% (inactive); in test [14], 62.1% (inactive); in [15], 105% (inactive); in test [17], 104% (inactive); in test [18] it was 87.6% (inactive); in test [19], 43.8% (inactive). Further, in [20], the growth is 52.1% (inactive).
Turning to `CCC(=O)Oc1ccc(OCc2ccccc2)cc1`, the growth was 103% (inactive) and 97% (inactive) in test [1]; 98.7% (inactive) and 91.2% (inactive) in test [2]; 98.2% (inactive) and 105% (inactive) in test [3]; 97.7% (inactive) and 96.5% (inactive) in test [4]; 87.7% (inactive) and 80.8% (inactive) in [5]; 77.6% (inactive) and 58.7% (inactive) in test [6]. The growth in [7] is 84.1% (inactive) and 73.6% (inactive); in test [8], 81.8% (inactive) and 79.9% (inactive); in test [9], 88.8% (inactive) and 84.7% (inactive); in test [10] it was 122% (inactive) and 111% (inactive); in [11], 123% (inactive); in test [12] it was 97.2% (inactive) and 105% (inactive). Also, the growth in test [13] was 110% (inactive) and 81.6% (inactive); in test [14], 45.6% (inactive) and 30.4% (inactive); in test [15] it was 92.1% (inactive); in test [16] it was 18.4% (inactive) and 13.3% (inactive); in test [17] it was 61.2% (inactive) and 3.23% (active); in test [18], 120% (inactive) and 93.1% (inactive). Also, the growth in test [19] is 62.9% (inactive) and 63.6% (inactive); in [20], 74.4% (inactive) and 75.2% (inactive).
Turning to `COc1ccc(-n2[nH]c3c(cnc4ccccc43)c2=O)cc1`, the growth in test [1] was 96.1% (inactive) and 91.4% (inactive); in test [2], 95.1% (inactive) and 93.4% (inactive); in test [3], 98.1% (inactive); in [4] it was 103% (inactive); in [5], 107% (inactive); in test [6] it was 91.3% (inactive) and 97.4% (inactive). Besides, the growth in test [7] was 100% (inactive) and 98.7% (inactive); in [8], 95.9% (inactive) and 87.9% (inactive); in test [9] it was 88% (inactive) and 105% (inactive); in [10], 108% (inactive) and 100% (inactive); in test [11], 79.5% (inactive) and 111% (inactive); in [12], 89% (inactive). Besides, the growth in test [13] was 85% (inactive) and 95% (inactive); in test [14], 70.7% (inactive); in test [15] it was 90% (inactive) and 93.4% (inactive); in test [17], 68.3% (inactive) and 95.9% (inactive); in test [18] it was 93.7% (inactive) and 91.9% (inactive); in [19] it was 101% (inactive). For the same molecule, the growth in test [20] is 108% (inactive) and 99.9% (inactive).
For `c1ccc2c[n+](Cc3ccc4ccccc4n3)ccc2c1`, the growth was 106% (inactive) in test [1]; 57.2% (inactive) in test [2]; 79.7% (inactive) in test [3]; 71.2% (inactive) in test [4]; 55.4% (inactive) in test [5]; 50.9% (inactive) in test [6]. The growth in test [7] is 15.1% (inactive); in test [8], 90% (inactive); in [9] it was 88.8% (inactive); in test [10], 87.6% (inactive); in [11], 102% (inactive); in [13], 80% (inactive). Further, the growth in [14] was 82.4% (inactive); in test [15], 99.9% (inactive); in test [16], 99.8% (inactive); in [17], 102% (inactive); in [18], 79.4% (inactive); in test [19], 76.8% (inactive). Besides, the growth in test [20] is 92.4% (inactive).
On to `Cc1ccc(NC(=S)N/C=C(\c2ccccc2)S(=O)Cc2ccccc2)c(C)c1` (stereo unspecified), for which the growth is 103% (inactive) in test [1]; 108% (inactive) in test [2]; 87.2% (inactive) in test [3]; 100% (inactive) in [4]; 87.9% (inactive) in [5]; 86% (inactive) in [6]. The growth in test [7] was 98.7% (inactive); in test [8], 92.2% (inactive); in test [9], 102% (inactive); in [10] it was 112% (inactive); in test [11], 103% (inactive); in [12], 86.7% (inactive). Further, the growth in [13] is 98.9% (inactive); in [14], 80.2% (inactive); in test [15], 109% (inactive); in test [17], 87.5% (inactive); in test [18], 103% (inactive); in test [19], 97.3% (inactive). Also, the growth in test [20] is 94.3% (inactive).
